Among all 2,200 compounds or so, about 530 (24%) were called active.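 The calls were made as follows: active = inhibition above a set limit at one or more concentrations of the dose series; inactive = inhibition under that limit at every dose.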 Not all results are given here. Results with a measured potency or affinity are listed apart.
test: nmpC-GFP reporter counter-screen in S. Typhimurium, dose response, counter-screen for PhoP regulon inhibitor project, Salmonella Typhimurium, GFP fluorescence (AID 2401); conditions: 4 h; series mostly up to 150 µM;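 also: S. typhimurium with Mg-insensitive nmpC-GFP reporter grown at 10 µM Mg2+; drop in reporter fluorescence reflects general culture growth inhibition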

Structure (SMILES) | outcome
CCCCn1c(SCC(=O)Nc2nnc(CC)s2)nc2c1c(=O)n(C)c(=O)n2C | inactive
Cc1ccc(OCC(=O)N2CCN(S(=O)(=O)c3ccccc3)CC2)c([N+](=O)[O-])n1 | inactive
O=C(CSc1nnc(-c2ccc(Br)cc2)o1)Nc1cccc2ccccc12 | inactive
COc1ccc(CCN2CC3=C(C2=O)C(c2ccccc2)NC(=O)N3C)cc1OC (centres undefined) | inactive
COc1ccc(C2=Nc3nc(-c4ccccc4)cn3C(c3ccc(OC)cc3)C2)cc1 (centres undefined) | inactive
CC(C)CC(=O)N/C(N)=N/c1nc2ccccc2s1 | inactive
O=C1NC(=Nc2ccccc2)/C(=C/c2ccco2)S1 | inactive
O=C(CNC(=O)OCc1ccccc1)NCC(=O)N1CCCC1C(=O)OCc1ccccc1 (centres undefined) | inactive
CC(NC(=O)CSc1nc2c(cc1C#N)CN(C)CC2)c1ccccc1 (centres undefined) | inactive
CCCn1c(N)c(C(=O)COC(=O)c2c(C)noc2C)c(=O)n(C)c1=O | inactive
CC(CO)(CO)NCc1ccc(-c2ccccc2)cc1 | inactive
COc1ccc2c(c1)C1C=CCC1C(c1cc3c(cc1Br)OCO3)N2 (centres undefined) | inactive
O=C1CCCc2c1cc(C(=O)NCc1ccco1)c(=O)n2-c1ccc(Cl)cc1 | inactive
CCOc1ccccc1Nc1nc2ccccc2n2cnnc12 | inactive
O=C(CCN1CCCCC1)NCC1OCCc2ccccc21 (centres undefined) | inactive
O=C(CCN1CCc2ccccc2C(c2ccccc2)C1)c1ccc2c(c1)OCCO2 (centres undefined) | inactive
c1ccc(Cn2nnc3c(NCc4ccc5c(c4)OCO5)nc(C4CC4)nc32)cc1 | inactive
FC(F)Oc1ccc(NC(=S)NCc2nc3ccccc3[nH]2)cc1 | inactive
O=C1C2CCCN2c2ccc(S(=O)(=O)N3CCOCC3)cc2N1Cc1ccccc1F (centres undefined) | inactive
CCOc1cc(S(=O)(=O)N2CCN(CC)CC2)ccc1Cl | inactive
c1ccc(-n2cnc3cc(NCc4ccncc4)ccc32)cc1 | inactive
CCCCn1c(/N=C/c2ccccc2NS(=O)(=O)c2ccc(C)cc2)nc2ccccc21 | inactive
CCN(CC)C(=O)CP(=O)(c1ccccc1)c1ccccc1 | inactive

Structure (SMILES) | outcome
O=c1[nH]c(CSc2nnc(NCCCN3CCOCC3)s2)nc2cc(Cl)ccc12 | inactive
O=C(CSCc1cccc(CSCC(=O)Nc2ccc3ccccc3c2)n1)Nc1ccc2ccccc2c1 | inactive
CCN(CC)S(=O)(=O)c1ccc2c(c1)nc(SCC(=O)N1CCOCC1)n2-c1ccccc1OC | inactive
CCCc1cc(-c2nc(N)ncc2-c2ccc3c(c2)OCCCO3)c(O)cc1OC | inactive
c1ccc(CNc2nc(N3CCN(Cc4ccccc4)CC3)nc3ccccc23)cc1 | inactive
O=S(=O)(c1ccc(S(=O)(=O)N2CCN(C/C=C/c3ccccc3)CC2)cc1)N1CCCC1 | inactive
CCN1CCN(c2oc(COc3ccc(Cl)cc3)nc2C#N)CC1 | inactive
COc1ccc(NC(=O)C(Sc2nnc(-c3ccncc3)n2-c2ccccc2C)c2ccccc2)cc1Cl (centres undefined) | inactive
Cc1ccc(S(=O)(=O)NC2c3cccc4cccc(c34)C2Sc2n[nH]c(N)n2)cc1 (centres undefined) | inactive
Cc1ccc(S(=O)(=O)N2C(=O)CCC2C(=O)N2CCN(C)CC2)cc1 (centres undefined) | inactive
Cc1cccc(C=Nc2ccc3c(c2)oc2ccccc23)c1O | inactive
COc1ccc2cc(C)c3nnc(SCC(=O)Nc4nc(-c5ccccc5)cs4)n3c2c1 | inactive
c1ccc2cc(CSCc3nc4ccccc4[nH]3)ccc2c1 | inactive
CN(C(=O)c1ccc2c(c1)OCO2)C1(C(=O)NC2CCCCC2)CCCCC1 | inactive
CC(=O)Nc1ccc(C(=O)Nc2nc(-c3cc(C)n(Cc4ccccc4)c3C)cs2)cc1 | inactive
O=C(CSc1nc2ccccc2o1)Nc1ccc(N2CCOCC2)c(Cl)c1 | inactive
N#Cc1nc(-c2ccco2)oc1NCCCN1CCOCC1 | inactive
N#C/C(=C\c1c(Cl)cccc1Cl)c1nc2ccccc2[nH]1 | inactive
S=C(NN=C1C2CC3CC(C2)CC1C3)Nc1ccccc1 | inactive
Cc1ccc2[nH]c3c(NCc4ccccc4)ncnc3c2c1 | inactive
C=CCNc1ncnc2c1[nH]c1ccc(C)cc12 | inactive
COc1cccc(-c2nnc(SCC(=O)Nc3ccc(OC)c(OC)c3)n2N)c1 | inactive
Cc1ccc(C=Nc2ccccc2C(N)=O)s1 | inactive

Structure (SMILES) | outcome
CC1(C)CC(=O)C=C(Nc2ccc(Br)cn2)C1 | inactive
Cc1ccc(NC(=S)NCc2cccnc2)cc1 | inactive
S=C(NCc1cccnc1)Nc1cccc(Cl)c1 | inactive
OC(COCc1cccs1)CN1CCN(c2ccccn2)CC1 (centres undefined) | inactive
Cc1oc(CC(C)C)c(CN)c1C(=O)O | inactive
Cc1nc(N)sc1Cc1ccc2c(c1)OCO2 | inactive
CC(=O)Nc1cccc(OCC(=O)Nc2ccc(F)cc2)c1 | inactive
CC(=O)Nc1cccc(OC(=O)c2ccoc2C)c1 | inactive
CCN(CC)c1nc2n(c(=O)n1)CCO2 | inactive
Cc1cc(O)ccc1Nc1nc2ccccc2nc1Nc1ccc(O)cc1C | inactive
Cc1ccccc1Nc1nc(-c2sc(NC(=O)c3cccc(Cl)c3)nc2C)cs1 | inactive
Cc1ccc(O)c(-c2cc(-c3cccc(F)c3)n[nH]2)c1 | inactive
C=CCNC(=O)C(=O)NN=C1CCN(C)CC1 | inactive
N#CCOC(=O)c1sccc1-n1cccc1 | inactive
O=C(Cc1ccccc1)Nc1cccc(N2C(=O)C=CC2=O)c1 | inactive
Cc1ccc(C2NNC(=O)C2NC(=O)c2ccccc2)cc1 (centres undefined) | inactive
Cc1ccc(-c2nnn(CC(=O)Nc3ccccc3-c3ccccc3)n2)c(-n2cnnn2)c1 | inactive
Cc1cc(Nc2ccc(Cl)cc2)nc(N)n1 | inactive
CC(C)(C)c1nn(-c2ccccc2)c2[nH]c(=O)c(CNCc3ccco3)cc12 | inactive
CC1(C)SC(=S)N(NC(=O)Nc2ccccc2)C1N(O)C(=O)Nc1ccccc1 (centres undefined) | inactive
Cc1ccc(Nc2cc(C)nc3nc(C)nn23)cc1 | inactive
COc1ccc2c(c1)cc1n2CCN2CCCN=C12 | inactive
O=P(Cc1cc[n+]([O-])cc1)(c1ccccc1)c1ccccc1 | inactive

Structure (SMILES) | outcome
CCOC(=O)CCCNC(=O)COC(=O)CCC(=O)c1ccc(F)cc1 | inactive
CCCCn1cnc2c(cnn2-c2ccc(F)cc2)c1=O | inactive
Cc1cccnc1NC(=O)CCCN1C(=O)c2ccccc2C1=O | inactive
O=C(CCN1C(=O)COc2ccccc21)NCCN1CCOCC1 | inactive
COc1cccc(/C=N/n2c(C)nc3ccccc32)c1OC | inactive
Nc1nc(-c2ccc(Br)cc2)cs1 | inactive
Cc1cc(-c2csc(N)n2)c(C)n1C | inactive
NC(N)=Nc1nc(C2COc3ccccc3O2)cs1 (centres undefined) | inactive
Cc1ccc(-n2c(C)cc(-c3csc(N)n3)c2C)cc1 | inactive
CN(C(=O)C1CCOC1)c1nnc(-c2ccccn2)s1 (centres undefined) | inactive
COc1ccc(-c2cc(C(=O)Nc3cc(C)n(Cc4ccc(Cl)cc4)n3)no2)cc1OC | inactive
COc1cc(S(=O)(=O)N2CCCCC2)ccc1NC=O | inactive
CC1(C)CC2CC(C)(CN2C(=O)COC(=O)c2n[nH]c(=O)c3ccccc23)C1 (centres undefined) | inactive
O=C1Nc2ccccc2C12OCC1(CO2)COC2(OC1)C(=O)Nc1ccccc12 (centres undefined) | inactive
NCCCCCc1nnc(SCc2ccc(Cl)cc2Cl)o1 | inactive
O=C(Nc1ccc(O)cc1)c1cc2n(n1)C(C(F)(F)F)CC(c1ccco1)N2 (centres undefined) | inactive
O=C(c1cc(-c2cccs2)nc2ccccc12)N1CCN(c2ccccc2O)CC1 | inactive
O=C(O)CCc1nn2c3ccccc3n(CCN3CCCCC3)c2nc1=O | inactive
Cc1ccc(Nc2cc(=O)[nH]c(=O)[nH]2)c(C)c1 | inactive
O=C(O)C1CCC(N2C(=O)C3CCCCC3C2=O)CC1 (centres undefined) | inactive
Cc1cc(C(=O)CSc2nnnn2C)c(C)n1-c1ccc2c(c1)OCCO2 | inactive
Cc1ccc(-c2cc(C(=O)Nc3nccs3)c3ccccc3n2)o1 | inactive
O=C(OCc1ccccc1)Oc1cncc(C(=O)O)c1 | inactive

Structure (SMILES) | outcome
C=COC(=O)CSc1snc(SCC(=O)OC)c1C#N | inactive
C=CCSc1ncnc2sc(C)c(C)c12 | inactive
COc1ccc(NC(=O)CCNS(=O)(=O)c2ccc3c(c2)CCC(=O)N3)cc1 | inactive
CN1CCCC(OC(=O)c2ccc3c(c2)OCCO3)C1 (centres undefined) | inactive
N#Cc1ccc(N=c2ssnc2Cl)cc1 | inactive
CC(C)(C)n1ncc2c(=O)n(CC(=O)Nc3ccc4c(c3)OCO4)cnc21 | inactive
Cc1ccccc1Cn1c(=N)n(CC(=O)c2ccco2)c2ccccc21 | inactive
N=c1n(CC(=O)c2ccc([N+](=O)[O-])cc2)c2ccccc2n1Cc1ccccc1 | inactive
Cc1ccc(/C=C/c2ccc(=O)n(Cc3ccccc3Cl)n2)cc1 | inactive
COc1ccc(-n2c(=O)c3ccccc3n(CC(=O)Nc3cc(C)on3)c2=O)cc1OC | inactive
Cc1cc(-c2c(C)n([O-])c(C)c(C)[n+]2=O)ccc1F | inactive
CCOC(=O)c1ccccc1C(=O)N1CCOCCOCCOCC1 | inactive
CCOC(=O)c1c(-c2ccc(C)o2)csc1N | inactive
COc1ccc(C(=O)Nn2c(SCC(=O)N3CCC(C)CC3)nc3ccccc3c2=O)cc1 | inactive
Cc1ccc2nc(C)c(CN3CCN(c4ccc([N+](=O)[O-])cc4Cl)CC3)n2c1 | inactive
Cc1ccc(NS(=O)(=O)c2ccc(N3C(=O)CCC3=O)cc2)cc1 | inactive
O=S(=O)(Nc1ccc2c(c1)nc1n2CCN(Cc2ccccc2)C1)c1ccc(F)cc1 | inactive
CSc1cccc(NC(=O)COc2cccc3ccccc23)c1 | inactive
O=S(=O)(NC1=NCCCCC1)c1cccs1 | inactive
O=C1CSc2ccccc2N1Cc1ccc(F)cc1 | inactive
O=C(c1ccccc1S(=O)(=O)NCc1ccccc1)N1CCCC1 | inactive
COc1ccc(C2CC(c3ccccc3)=NN2c2ccc(/C=N/NC(=O)c3ccncc3)cc2)cc1 (centres undefined) | inactive

From PubChem BioAssay AID2401 (Southern Research Specialized Biocontainment Screening …, 2010)
